In PubChem BioAssay (NCI):
Compounds without any hit were thinned out: in the full panel of roughly 83,000, 20% have a hit.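 48-hour exposure, single concentration, 96-well plates; percent growth endpoint where 0 means no net growth. Active: below 10.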 Active and inactive are the calls of the source.

Legend:
Assay in all cases: NCI-60 one-dose screen, 48 h (100 = growth as untreated, 0 = no growth, -100 = all killed)
Details in all cases: 10 µM unless noted
[1] = tested on: RPMI-8226 leukemia
[2] = tested on: OVCAR-8 ovarian
[3] = tested on: OVCAR-5 ovarian
[4] = tested on: OVCAR-4 ovarian
[5] = tested on: SK-OV-3 ovarian
[6] = tested on: IGROV1 ovarian
[7] = tested on: OVCAR-3 ovarian
[8] = tested on: HS 578T breast
[9] = tested on: NCI/ADR-RES ovarian
[10] = tested on: T-47D breast
[11] = tested on: MDA-MB-435 melanoma
[12] = tested on: SW-620 colon
[13] = tested on: MCF7 breast
[14] = tested on: HCT-116 colon
[15] = tested on: HCC-2998 colon
[16] = tested on: KM12 colon
[17] = tested on: BT-549 breast

Measured: growth

Nc1n[nH]c2cc(F)c([C@@H]3Nc4c(F)cc5[nH]ncc5c4[C@H]4C5CCC(C5)[C@@H]34)cc12 (some centres undefined)
active: [1] 5.57% | [7] 8.71% | [11] -33.4% | [14] -21.2% | [15] 7.27% | [16] -40.5%
inactive: [2] 29.2% | [3] 35.1% | [4] 44.2% | [5] 34% | [6] 17.2% | [8] 26.8% | [9] 11.8% | [10] 83.8% | [12] 26.8% | [13] 21.6%

COc1ccc(C2C(c3nn[nH]n3)=C(N)Oc3c2ccc2ccccc32)cc1 (centres undefined)
inactive: [1] 66.5% | [2] 83.8% | [3] 104% | [4] 83.7% | [5] 79.5% | [6] 53.6% | [7] 64.7% | [8] 76.4% | [9] 28.3% | [10] 64.4% | [12] 29.3% | [13] 33.1% | [14] 55.7% | [15] 97.7% | [16] 50.2%
active: [11] -26.6%

O=C(c1ccccc1)c1c(/C=C/c2ccc(Cl)cc2)nc2ccccc2c1/C=C/c1cccs1
inactive: [1] 94.6% | [2] 98% | [3] 98.1% | [4] 96.3% | [5] 97.2% | [6] 94.1% | [7] 95.4% | [8] 106% | [9] 99.8% | [10] 94.6% | [11] 99.1% | [12] 110% | [13] 92.3% | [14] 95.8% | [15] 103% | [16] 99.3%

COc1ccc(NC(=O)CSc2nnc(-c3cc(-c4ccc(S(N)(=O)=O)cc4)nc4ccccc34)n2-c2ccccc2)cc1
inactive: [1] 57.9% | [2] 75.4% | [3] 92.8% | [4] 88.6% | [5] 89.8% | [6] 77.9% | [7] 95.1% | [8] 75.6% | [9] 104% | [10] 58.2% | [11] 92.2% | [12] 97.6% | [13] 78.8% | [14] 73.9% | [15] 101% | [16] 92.7%

CCCCCCCCCCCCCCCCCC1=NCCN1CCOC1=C(Cl)C(=O)c2ccccc2C1=O
inactive: [1] 33.1% | [2] 75% | [3] 115% | [5] 99.9% | [6] 67% | [7] 23.4% | [8] 90.1% | [9] 81.7% | [17] 68% | [11] 95.5% | [13] 65.6% | [14] 43.6% | [15] 100% | [16] 51%
active: [4] -5.67% | [12] 7.23%

COc1c(CCC[P+](c2ccccc2)(c2ccccc2)c2ccccc2)cc2c(c1OC)OCO2
active: [1] 8.37% | [2] 8.63% | [4] 6.3% | [7] 7.21% | [11] 2.57% | [13] 2.19% | [14] 5.97% | [16] 4.98%
inactive: [3] 30.4% | [5] 14.1% | [6] 21.2% | [8] 11.7% | [9] 103% | [17] 11.5% | [12] 13.1% | [15] 24.1%

N/C(=N/N=C/c1ccccc1)N/N=C\c1ccccc1
active: [11] -3.26%
inactive: [1] 55.3% | [2] 65.2% | [3] 83.4% | [4] 87.2% | [5] 72.4% | [6] 73% | [7] 12.6% | [8] 67.7% | [9] 10.7% | [10] 37.6% | [12] 33.5% | [13] 31.6% | [14] 35.9% | [16] 35%

COc1cccc(-c2nc3sccn3c2-c2ccnc(NCCNS(=O)(=O)c3ccc(C(F)(F)F)cc3)c2)c1
active: [1] 3.52%
inactive: [2] 27.1% | [3] 88% | [4] 16.3% | [5] 40.5% | [6] 45.2% | [7] 40.7% | [8] 30.5% | [9] 19.9% | [17] 10.4% | [11] 33.6% | [12] 64.9% | [13] 19.5% | [14] 27.9% | [15] 70% | [16] 26.4%

CC1=C([Se]CC(OC(=O)[C@@H](CO)NC(=O)OC(C)(C)C)C(=O)NC(C)(C)C)C(=O)c2ccccc2C1=O (some centres undefined)
active: [1] -33.7% | [2] -84.9% | [3] -100% | [4] -100% | [5] -100% | [6] -100% | [7] -100% | [8] -37.1% | [9] -94.7% | [10] -54.1% | [17] -100% | [11] -82.4% | [12] -85.9% | [13] -72.6% | [15] -89.9% | [16] -77.7%

CCN(CCNc1ccc(C)c2sc3ccccc3c(=O)c12)CC(C)(C)O
inactive: [1] 13.5% | [2] 87.1% | [3] 79.4% | [4] 95.7% | [5] 76.3% | [6] 79.4% | [7] 103% | [8] 59.5% | [9] 70.9% | [10] 80.7% | [17] 93.4% | [12] 73.6% | [13] 81.8% | [14] 60% | [16] 48.3%

CCN(CC)S(=O)(=O)c1cccc(-c2ccc3c(NC(=O)C4CC4)n[nH]c3c2)c1
active: [17] 1.05% [6.25 µM] | [11] 7.53% [6.25 µM] | [13] 6.78% [6.25 µM]
inactive: [1] 11% [6.25 µM] | [2] 14.7% [6.25 µM] | [3] 51.6% [6.25 µM] | [4] 18.7% [6.25 µM] | [5] 28.6% [6.25 µM] | [6] 34.7% [6.25 µM] | [7] 17.3% [6.25 µM] | [8] 23.8% [6.25 µM] | [9] 79.7% [6.25 µM] | [12] 26.1% [6.25 µM] | [14] 11.9% [6.25 µM] | [15] 43.9% [6.25 µM] | [16] 12.6% [6.25 µM]

CCN1C(=O)N(CC)C2Nn3c(s/c(=C\c4cccc([N+](=O)[O-])c4)c3=O)=NC21 (centres undefined)
inactive: [1] 64.8% | [2] 44.7% | [3] 45.4% | [4] 59.6% | [5] 51.7% | [6] 53.1% | [8] 41.3% | [9] 16.1% | [10] 59.5% | [17] 58.5% | [12] 36.4% | [13] 35% | [14] 23.6% | [15] 87.7% | [16] 26.7%
active: [7] 9.24%

CC(=O)c1nc(Nc2ccc(C)cc2)sc1C
inactive: [1] 96.2% | [2] 95% | [3] 97% | [4] 110% | [5] 97.8% | [6] 86.9% | [7] 97.5% | [8] 90.1% | [9] 99.4% | [10] 85.6% | [11] 103% | [12] 97.4% | [13] 87.3% | [14] 90.9% | [15] 101% | [16] 98.6%

O=S(=O)(NCCCNc1cc(-c2c(-c3cccc(O)c3)nc3sccn23)ccn1)c1cccc(Cl)c1
active: [1] 5.17% | [10] 6.58%
inactive: [2] 17.1% | [3] 107% | [4] 35.2% | [5] 49.1% | [6] 40.5% | [7] 32.7% | [8] 32.5% | [9] 76.7% | [17] 21.5% | [12] 48.4% | [13] 55.5% | [14] 33.5% | [15] 58.2% | [16] 32.4%

COc1ccc(-c2nc(SC(C)C)nc(NNC(N)=S)c2C#N)cc1
inactive: [1] 32.7% | [2] 71.2% | [3] 66% | [4] 86.3% | [5] 73% | [6] 52.6% | [7] 18.2% | [8] 54.9% | [9] 19.6% | [10] 51.6% | [12] 22.2% | [13] 30.7% | [14] 75.1% | [15] 63.7% | [16] 39.2%

c1csc(-c2c3ccc(=[N+]4CCCCC4)cc-3oc3cc(N4CCCCC4)ccc23)c1
active: [1] -39.1% | [2] -33.5% | [3] -83.1% | [4] -54.3% | [5] -89% | [6] -67.1% | [7] -96.9% | [8] -20.7% | [9] -38.9% | [10] -60.7% | [11] -46.5% | [12] -76% | [13] -57.2% | [14] -97.1% | [15] -94.2% | [16] -92.9%

NC(=S)Nc1cccc(O)c1
inactive: [1] 88.5% | [2] 94.2% | [3] 96.3% | [4] 107% | [5] 101% | [6] 98% | [7] 110% | [8] 102% | [9] 94.2% | [10] 106% | [17] 78.8% | [12] 99.8% | [13] 98.8% | [14] 91.6% | [15] 96.7% | [16] 106%
